# Whole data set: some 81,000 sequences, median “one-hybrid fitness for binding parS DNA” near -0.17, cut for the highest 2% near 0.51. The sample as a whole holds a higher share of the highest values than the screen did.
# B1: Caulobacter ParB omega fusion; a variant is named by its letters at X, in order, B8GW30 (parent)
# chain: MESVVVGEPGMSEGRRGLGRGLSALLGEVDAAPAQAPGEQLGGSREAPIEILQRNPDQPRRTFREEDLEDLSNSIREKGVLQPILVRPSPDTAGEYQIVAGERAWRAAQRAGLKTVPIMVRELDDLAVLEIGIIENVQRADLNVLEEALSYKVLMEKFERTQENIAQTIGKSXSHVANXMRLLXLPDEVQSYLVSGELTAXHARAIAAAADPVALAKQIIEGGLSVRETEALARKAPNLSAGKSKGGRPPRVKDTDTQALESDLSSVLGLDVSIDHRGSTGTLTITYATLEQLDDLCNRLTRGI
# Variants of: B1
# Assay: one-hybrid fitness for binding parS DNA (scaled: cognate 1, non-cognate 0); higher = stronger binding
# Conditions: with parS DNA site
# Method in brief: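 Caulobacter ParB libraries with four specificity codons randomised were screened by bacterial one-hybrid selection in the E. coli USO strain, using a HIS3 reporter whose site lies 19 bp from the promoter. Selection ran for 48 hours at 37°C on M9 lacking histidine, with 0.1 mM IPTG and 5 mM 3-AT. Plasmids were Illumina-sequenced before and after selection, three replicate libraries were pooled, and variants with under 10 reads were dropped. Fitness is the log change in each variant's read ratio to wild type, rescaled against the cognate and non-cognate sites.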
row,Variant,one-hybrid fitness for binding parS DNA
1,MQRR,≤ 0.2
2,PCLL,≤ 0.2
3,ARAW,≤ 0.2
4,RIVC,0.942
5,RIKQ,≤ 0.2
6,RIKR,≤ 0.2
7,RIVQ,≤ 0.2
8,RIKC,0.805
9,RIVM,0.281
10,MKRV,≤ 0.2
11,RFFN,0.262
12,RFAC,0.91
13,NFAC,≤ 0.2
14,RFFY,0.269
15,RFFC,0.674
16,RFAN,0.372
17,WGLC,≤ 0.2
18,MPTN,≤ 0.2
19,GFLD,≤ 0.2
20,EFEC,≤ 0.2
21,RQFD,≤ 0.2
22,RQFG,0.917
23,RQFN,0.363
24,RQAR,≤ 0.2
25,RQAY,0.444
26,RQAG,1

row,Variant,one-hybrid fitness for binding parS DNA
1,WVPR,≤ 0.2
2,RQQP,≤ 0.2
3,RQSN,0.438
4,RQWH,≤ 0.2
5,RQAS,0.988
6,RQAP,≤ 0.2
7,RQSP,≤ 0.2
8,RQQD,≤ 0.2
9,RQQS,0.987
10,RQAH,≤ 0.2
11,RQWP,≤ 0.2
12,RQWS,0.959
13,RQSS,0.979
14,KHSR,≤ 0.2
15,ICNS,≤ 0.2
16,TSSN,≤ 0.2
17,FLHK,≤ 0.2
18,SFKN,≤ 0.2
19,PRKR,≤ 0.2
20,NSVS,≤ 0.2
21,GRDV,≤ 0.2
22,RQYS,1
23,RQYN,0.393
24,RQFS,0.957
25,RQCH,≤ 0.2
26,RQFP,≤ 0.2

row,Variant,one-hybrid fitness for binding parS DNA
1,RQYP,≤ 0.2
2,RQLP,≤ 0.2
3,RQFH,≤ 0.2
4,RQLS,1.02
5,RQCS,0.976
6,RQLN,0.439
7,RQCN,0.416
8,AMKF,≤ 0.2
9,SCQY,≤ 0.2
10,YPKA,≤ 0.2
11,IKCR,≤ 0.2
12,AFFR,≤ 0.2
13,MTRW,≤ 0.2
14,RQHP,≤ 0.2
15,RQGN,0.441
16,RQRS,0.918
17,RQGS,0.978
18,RQHN,0.425
19,RQRN,0.451
20,RQRD,≤ 0.2
21,RQGP,≤ 0.2
22,RQHS,0.988
23,KTML,≤ 0.2
24,PITI,≤ 0.2
25,GSLR,≤ 0.2
26,VPIR,≤ 0.2

row,Variant,one-hybrid fitness for binding parS DNA
1,RTEQ,≤ 0.2
2,RHEG,0.898
3,RHEH,≤ 0.2
4,RDEG,≤ 0.2
5,RREY,0.295
6,RTEG,0.893
7,RREK,≤ 0.2
8,RPEG,≤ 0.2
9,RHEP,≤ 0.2
10,RTEF,0.202
11,RREG,0.915
12,RCEG,0.915
13,TLIV,≤ 0.2
14,SWMS,≤ 0.2
15,PFMN,≤ 0.2
16,ASAS,≤ 0.2
17,TTEV,≤ 0.2
18,EKIY,≤ 0.2
19,VYPH,≤ 0.2
20,PRMG,≤ 0.2
21,VNWT,≤ 0.2
22,LVHA,≤ 0.2
23,SFKQ,≤ 0.2
24,RIED,≤ 0.2
25,RAEG,0.852
26,RIEI,≤ 0.2

row,Variant,one-hybrid fitness for binding parS DNA
1,RAEH,≤ 0.2
2,RMEL,≤ 0.2
3,RMEI,≤ 0.2
4,RAEP,≤ 0.2
5,RKEF,≤ 0.2
6,RKED,≤ 0.2
7,RKEG,0.949
8,RIEG,0.771
9,RMEG,0.86
10,HTCW,≤ 0.2
11,CSFT,≤ 0.2
12,DPQT,≤ 0.2
13,PMYE,≤ 0.2
14,ASIR,≤ 0.2
15,RLEG,0.925
16,RGEG,0.474
17,NFEG,≤ 0.2
18,RSEG,0.802
19,REEG,≤ 0.2
20,RLED,≤ 0.2
21,RLEN,0.4
22,RFEG,0.731
23,DFEG,≤ 0.2
24,HYRI,≤ 0.2
25,IEVV,≤ 0.2
26,YPPA,≤ 0.2

row,Variant,one-hybrid fitness for binding parS DNA
1,NRYK,≤ 0.2
2,SSLC,≤ 0.2
3,PCWL,≤ 0.2
4,TTWY,≤ 0.2
5,CCRS,≤ 0.2
6,RMFG,1
7,RMFK,≤ 0.2
8,RMAP,0.205
9,RMAD,0.207
10,RMAG,1.01
11,RMFY,0.492
12,LSRQ,≤ 0.2
13,RFMR,≤ 0.2
14,RIIM,0.273
15,RIPC,0.626
16,RIPY,0.232
17,RIIC,0.901
18,RIIF,≤ 0.2
19,RIPM,≤ 0.2
20,SCFV,≤ 0.2
21,QTMW,≤ 0.2
22,SRTC,≤ 0.2
23,RIWF,0.282

# From a collection of fitness landscapes (doi:10.1016/j.celrep.2020.107928)
